For 63 compounds, inhibition results are on record in PubChem BioAssay AID463218 (Sanford-Burnham Center for Chemical Genomics, 2010).

Broadly, the inhibition is the relative decrease from the control value, in per cent.

Each structure is given as a SMILES string. Hit rate of the full screen: of about 4,400 compounds, about 3,700 (84%) were called active.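 How the source made its calls: active means inhibition above about 39% in either of two replicate wells at 20 µM (limit read from the data); inactive means the rest.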 So high a share suggests a set chosen from earlier hits. A selection follows.

This experiment is described as follows: growth inhibition of tim23-1 ts yeast, retest – luminescence, single concentration, confirmation (AID 463218).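 Further: temperature-sensitive tim23-1 mutant grown at 25 °C; 0% = DMSO wells with yeast and 100% = medium wells without yeast.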 To be noted: S. cerevisiae tim23-1 growth, BacTiter-Glo luminescence, 24 h; at 20 µM; stronger effect = higher value.
As to `O=C(NCc1ccc2c(c1)OCO2)c1c(O)nc2sccn2c1=O`, the inhibition is 66.3% (active). Take `C=C1CCC(N(O)c2cc(C)on2)C(=C)CCC2C1CC2(C)C` (stereo not drawn): the inhibition is 44.8% (active). With `Cc1ccc(S(=O)(=O)NC2CCCCCC2)cc1` the figure was 37% (active); with `Cc1ccccc1OCC(=O)Nc1ccc(N2CCN(C(=O)C(C)C)CC2)c(Cl)c1`, 76.3% (active); with `Cc1ccc(Nc2nc(-c3ccc(O)cc3O)cs2)nc1`, 70.4% (active). Turning to `COc1ccc(S(=O)(=O)N2CCN(C(C)C(=O)Nc3ccc(C(C)C)cc3)CC2)cc1` (stereo not drawn), the inhibition was 51.4% (active). For the compound `CC1CCC2CCCCC2N1C(=O)c1cc([N+](=O)[O-])cc([N+](=O)[O-])c1` (stereo not drawn), the inhibition is 42.8% (active). Turning to `COc1ccc2c(c1)C(NS(=O)(=O)OCC(Cl)(Cl)Cl)CCC2` (stereo not drawn), the inhibition is 52.8% (active).

In the case of `C/C(=N\NC(=S)NCc1ccccc1)c1ccc(Cl)cc1`, the inhibition was 36.7% (inactive).

In the case of `COc1ccc(-c2nc3cc(C)ccn3c2NC2CCCCC2)cc1SC1CCCCC1`, the inhibition was 48.6% (active). In the case of `O=C(N[C@H]1C/C=C\C(c2cccc(F)c2)N(Cc2ccccc2)C(=O)C1)OCC1c2ccccc2-c2ccccc21` (stereo partly drawn), the inhibition is 40% (active). `Cc1cccc(NC(=O)c2nc(S(=O)(=O)Cc3ccccc3)ncc2Cl)c1`: the inhibition is -88.7% (inactive). On to `O=C(Nc1ccc2oc(-c3ccccc3F)nc2c1)c1ccco1`, for which the inhibition was 82.7% (active). Take `COc1cc(NC(=O)c2cccs2)ccc1NC(=O)c1ccccc1Cl`: the inhibition was 42.2% (active). `CCCc1nc2c(c(=O)c3ccccc3n2C)c(=O)n1C1CCCCCC1`: the inhibition was 58.9% (active). As to `Cc1cc(Nc2ccccc2)n(C(=O)c2ccc(N)cc2)n1`, the inhibition was 55.7% (active). For `Cc1cc(C)nc(S/C=C/C(=O)c2ccccc2)n1`, the inhibition is 87.6% (active). Consider `COc1cc(Br)cc(/C=N/c2ncn[nH]2)c1O`, for which the inhibition was 85.5% (active).

With `Nc1ccccc1SC(C[N+](=O)[O-])c1ccccc1` (stereo not drawn), the inhibition is 89.4% (active). On to `FC(F)(F)c1cccc(Nc2ncnc3ccccc23)c1`, for which the inhibition is 29% (inactive). In the case of `COc1ccc(/C=C(\C#N)C(=O)ONC2=NCCCCC2)cc1`, the inhibition was 81.6% (active).

Consider `CC(C)(C)c1ccc(Oc2ccc(N)cc2)cc1`, for which the inhibition was 51.7% (active). With `Cc1cccc(Oc2c([N+](=O)[O-])c(=O)n(C)c3ccccc23)c1` the figure was 59.6% (active).

On to `O=C(NC(=S)NC1CCCCC1)c1ccc(Cl)cc1`, for which the inhibition is 53.2% (active). As for `COc1ccc(Oc2cn[nH]c2-c2ccc(OC)cc2O)cc1`, the inhibition was 59.6% (active).

Consider `COc1ccc(C(=O)Nc2ccccc2C(=O)N/N=C/c2ccc(O)c(OC)c2)cc1`, for which the inhibition was 98.3% (active). In the case of `Cc1ccc2cc3cc(C(=O)N4CCCCCC4)oc3nc2c1`, the inhibition was 56% (active). In the case of `COC(=O)c1c(NC(=O)COc2ccc(Cl)cc2Cl)sc2c1CC(C)(C)NC2(C)C`, the inhibition is 63.6% (active).

As to `CN(C)/N=C/c1cn(-c2ccccc2)nc1-c1cccnc1`, the inhibition was 43% (active).

On to `O=C1[C@@H](c2ccccc2)[C@@H](c2ccccc2)N1c1cccnc1`, for which the inhibition is 71.3% (active).

Take `O=C(Cc1c(F)cccc1Cl)Nc1ncc([N+](=O)[O-])s1`: the inhibition is 71.3% (active).

`O=C(Nc1ccccc1)c1ccc2c(c1)OCCCO2`: the inhibition was 31.9% (inactive). For `CCN1/C(=C\c2ccc3ccccc3[n+]2CC)Sc2cc(C)ccc21`, the inhibition is 64.8% (active). As for `O=[N+]([O-])c1ccc(C=Nc2ccc(Cl)cc2Cl)s1`, the inhibition was 77.5% (active).

As for `O=C1c2cccc3c([N+](=O)[O-])ccc(c23)C(=O)N1CC1CCCO1` (stereo not drawn), the inhibition is 86.2% (active). In the case of `Cc1cc(Nc2ccc(Br)cc2)nc2ccccc12`, the inhibition is 68.2% (active). `COc1cccc(C2Nc3cccc4cccc(c34)N2)c1`: the inhibition was 77.5% (active). Take `CCc1ccc(C(=O)NC(=S)Nc2ccccc2N2CCOCC2)cc1`: the inhibition is 49.2% (active). Take `Cc1cccc(C)c1NC(=O)C(Cl)C(=O)c1ccccc1` (stereo not drawn): the inhibition was 68.8% (active). For the compound `O=c1nc2s/c(=C\c3ccco3)c(=O)n2nc1Cc1ccccc1`, the inhibition was -20.4% (inactive). As for `COc1cc(SC)ccc1C(=O)Nc1nc(C)cs1`, the inhibition was 57.5% (active). As to `CCC(C)c1ccc(NC(=O)COC(=O)C2CCCC2)cc1` (stereo not drawn), the inhibition is 49.4% (active). `O=C(Oc1ccc([N+](=O)[O-])cc1)c1ccc2ccccc2n1`: the inhibition is 70.7% (active).

In the case of `O=C(N/N=C\c1cc(Br)c(Br)o1)C1COc2ccccc2O1` (stereo not drawn), the inhibition was 31% (inactive). For the compound `CCC1=NN(C(=O)Cc2ccc([N+](=O)[O-])cc2)C(O)(c2ccc(Br)cc2)C1` (stereo not drawn), the inhibition is 45.7% (active). As to `O=C(Nc1nnc(SCc2c(Cl)cccc2Cl)s1)C1CCCO1` (stereo not drawn), the inhibition is 49.7% (active). In the case of `Cc1cccc(C)c1N1C(=O)CN(Cc2ccccc2)C1=S`, the inhibition is 44.8% (active). `S=C(NCCCc1ccccc1)Nc1ccc(Br)cc1`: the inhibition was 54.3% (active). With `N/C(=N\OC(=O)c1cc(-c2ccccc2)nc2ccccc12)c1ccncc1` the figure was 80.8% (active). With `CCOc1ccc(C(c2c(C)[nH][nH]c2=O)c2c(C)[nH][nH]c2=O)cc1OCC` the figure was 41.6% (active); with `Cc1nn(-c2ccccc2)c(Cl)c1/C=C/C(=O)c1ccc(O)cc1`, 43.2% (active).

For `N/C(=N\OC(=O)Nc1ccc(Cl)c(Cl)c1)c1ncc(C(F)(F)F)cc1Cl`, the inhibition is 71.8% (active). As to `Cc1[nH]n(C(N)=S)c(=O)c1N=Nc1ccc(Cl)cc1Cl`, the inhibition is 70% (active). Regarding `O=C1C(=O)N(CC2COc3ccccc3O2)c2ccccc21` (stereo not drawn), the inhibition was 46.6% (active). In the case of `O=[N+]([O-])c1ccc(N=Cc2c(O)ccc3ccccc23)cc1`, the inhibition was 61.4% (active). Regarding `CCOC(=O)C1=C(C)N=c2s/c(=C\C(=O)OC)c(=O)n2C1c1ccc(OC)cc1` (stereo not drawn), the inhibition is 55.2% (active). On to `O=c1c2ccccc2[nH]c(=S)n1CCN1CCC(=C(c2ccc(F)cc2)c2ccc(F)cc2)CC1`, for which the inhibition was 41.8% (active). Take `O=C(/C=C/Sc1ncn[nH]1)c1ccc(Cl)cc1`: the inhibition was 20.5% (inactive). With `Cc1ccc(Oc2nc(-c3ccccn3)nc3ccccc23)cc1` the figure was 46.1% (active); with `O=C(CSc1cccc2cccnc12)N/N=C/c1cccnc1`, 62% (active); with `Oc1ccccc1-c1cc(-c2ccc(Cl)cc2)n[nH]1`, -21.6% (inactive). On to `COc1ccc2c(c1)C(=C(C#N)C#N)C(=O)N2CCc1ccccc1`, for which the inhibition was -89.4% (inactive).

Regarding `O=[N+]([O-])c1ccccc1S(=O)(=O)Nc1cccc2cccnc12`, the inhibition was 59.1% (active).
